Structures are written as SMILES. Results filed as inconclusive are left out. Activity calls are given as the source filed them. The call rests on the fitted dose curve; in most records, active means well fitted inhibition curve with a large enough effect; inconclusive means small, poorly fitted or top-dose-only effect; inactive means no such curve, though single readings can be large or run the other way.
Potency means the concentration at half of the fitted maximal effect.

The test is described as follows: InCell qHTS Assay for Inhibitors of the mTORC1 Signaling Pathway in MEF (Tsc2-/-, p53-/-) Cells: Hit Validation.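 Further: phospho-S6 Ser235/236 signal normalized to propidium iodide cell count per well; nearly all actives have a fitted effect of over 75% in size.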 The conditions noted are these: phospho-rpS6 immunofluorescence, 24 h; activity change, negative = inhibition: at 38.3 µM (top of the series). On the technique in general: qHTS replaces the single test concentration by a dilution series.
With `Cc1oc2c(cc(NS(=O)(=O)c3ccc(C(C)C)cc3)c3ccccc32)c1C(=O)OCc1ccccc1`, the activity change, negative = inhibition is -1.72%.

On to `Cc1ccc(-n2ncc(C(=O)NCCCN3CCc4ccccc4C3)c2C2CCN(C(=O)OC(C)(C)C)CC2)c(C)c1`, for which the activity change, negative = inhibition is -100%.

For `CCOc1ccccc1NC(=O)c1cn(C2CCCC2)c(=O)c2c1c1ccccc1n2C`, the activity change, negative = inhibition is -100%.

In the case of `O=c1c(-c2cc(-c3ccc(F)cc3)nc3c2COc2ccc(Cl)cc2-3)coc2ccc(F)cc12`, the activity change, negative = inhibition was -100%.

For the compound `COc1cc(Br)ccc1C1C(C(=O)Nc2ccc(C)cc2C)=C(C)Nc2nnnn21` (configuration not stated), the activity change, negative = inhibition was -100%.

On to `COc1ccc(N2CC(c3nc(-c4cc(OC)c(OC)c(OC)c4)no3)CC2=O)cc1Cl` (configuration not stated), for which the activity change, negative = inhibition was -100%.

Turning to `CC(C)Oc1ccc(CNC(=O)c2ccc3nc(SCc4ccc(F)cc4)n(C)c3c2)cc1`, the activity change, negative = inhibition is -100%.

Regarding `O=C(Nc1cccc(C(F)(F)F)c1)c1cnn(-c2cccc(F)c2)c1C1CCNCC1`, the activity change, negative = inhibition is -100%.

In the case of `COc1cc(-c2ccno2)ccc1S(=O)(=O)N1CCN(c2cc(C)ccc2C)CC1`, the activity change, negative = inhibition was -100%.

Regarding `O=C(NCc1ccc(Cl)cc1)C(=O)NCC(c1cccs1)S(=O)(=O)c1ccc(Cl)cc1` (configuration not stated), the activity change, negative = inhibition was -100%.

`CCOC(=O)c1sc2ccccc2c1S(=O)(=O)Nc1ccc(CC)cc1`: the activity change, negative = inhibition is -100%.

For the compound `Cc1cc(C)c(-c2n[nH]c3c2C(c2ccccc2F)N(Cc2ccco2)C3=O)c(O)c1` (configuration not stated), the activity change, negative = inhibition was -100%.

On to `COC(=O)c1ccc(NC(=O)c2nc(-c3ccc(Cl)cc3)n3c2CCCCC3)cc1`, for which the activity change, negative = inhibition is -100%.

As to `Cc1cccc(-n2cnc3cc(C(=O)NC4CCCCCC4)ccc32)c1`, the activity change, negative = inhibition is -100%.

On to `Cc1cc(NCc2ccc(Cl)cc2)n2cnnc2n1`, for which the activity change, negative = inhibition was -100%.

Consider `CCC1CCc2nc3sc(C(=O)Nc4cccc(F)c4)c(N)c3cc2C1` (configuration not stated), for which the activity change, negative = inhibition was -100%.

Take `Cc1nc2nncn2c(NCc2ccc(Cl)cc2)c1C`: the activity change, negative = inhibition is -100%.

In the case of `O=C(NCc1ccccc1)c1nc(S(=O)(=O)Cc2ccccc2)ncc1Cl`, the Potency is 5.85 µM (active).

On to `O=C(Cn1cc(SCc2ccccc2)c2ccccc21)N1CCCCCC1`, for which the activity change, negative = inhibition was -100%.

Take `Cc1oc2ccc(O)c(CN3CCCC(C)C3)c2c1C(=O)Nc1ccccc1` (configuration not stated): the activity change, negative = inhibition is -29.6%.

Regarding `CCS(=O)(=O)c1ncc(Cl)c(C(=O)Nc2ccccc2)n1`, the Potency is 2.61 µM (active).

As to `O=C(Nc1ccc(F)c(Cl)c1)c1cc(S(=O)(=O)N2CCCc3ccccc32)ccc1F`, the activity change, negative = inhibition is -100%.

Regarding `COC(=O)c1ccccc1NC(=O)c1nc(S(=O)(=O)Cc2cccc(C)c2)ncc1Cl`, the Potency is 3.69 µM (active).

As to `COc1ccc(S(=O)(=O)NCCc2csc3nc(-c4ccc(Cl)cc4)nn23)cc1C`, the activity change, negative = inhibition is -100%.

`Oc1ccc(NCc2ccc(OCc3ccccc3Cl)cc2)cc1`: the activity change, negative = inhibition was -100%.

Take `COc1ccc(Oc2nc3c(C)cccn3c(=O)c2/C=C(\C#N)c2nc3ccccc3[nH]2)cc1`: the activity change, negative = inhibition was -100%.

`CCCCOc1ccc(Cn2c(=O)sc3ccccc32)cc1`: the activity change, negative = inhibition was -100%.

As to `Cc1ccc(NC(=O)c2c(C)oc3ccc(O)c(CN(C)Cc4ccccc4)c23)c(C)c1`, the activity change, negative = inhibition was -100%.

For the compound `CCC(C(=O)N1CCN(c2cccc(C)c2C)CC1)n1nc(C)c2sc3ccccc3c2c1=O` (configuration not stated), the activity change, negative = inhibition is -100%.

In the case of `CCCN1C(=O)C(O)(CC(=O)c2ccc(CC)cc2)c2ccccc21` (configuration not stated), the activity change, negative = inhibition is -100%.

Consider `COc1ccc(CC(=O)Nc2sc3c(c2C(=O)Nc2cccc(C)c2)CCCCC3)cc1`, for which the activity change, negative = inhibition was -17.5%.

With `Cc1ccc2occ(CC(=O)Nc3ccc(Cl)c(C(F)(F)F)c3)c2c1`, the activity change, negative = inhibition was -100%.

With `COc1ccc(N2CCN(C(=O)C3CCN(Cc4nc(-c5ccc(Cl)cc5)oc4C)CC3)CC2)cc1`, the activity change, negative = inhibition was -100%.

Regarding `COc1ccccc1NC(=O)c1sc(-c2ccc(Cl)cc2)cc1N`, the activity change, negative = inhibition is -100%.

Regarding `Cc1ccc(NC(=O)CCNS(=O)(=O)c2cccc3nonc23)cc1Cl`, the activity change, negative = inhibition was -100%.

For `Cc1cc(C)c(NC(=O)c2sc3nc(C)cc(C)c3c2NC(=O)c2ccccc2)c(C)c1`, the activity change, negative = inhibition was -100%.

As for `Cc1cccc(Nc2ncc(NC(=O)c3cccc(F)c3)c(Nc3cccc(C)c3)n2)c1`, the activity change, negative = inhibition is -100%.
